# According to PubChem BioAssay AID1159580 (chemical genetic matrix, 2015):
# The whole screen tested about 5,500 compounds, of which about 2,000 (36%) were called active. Inconclusive results (about 18%) are left out. Some of the results follow. Values without a mark were called inactive. Cut-off read from the data, not from the text of the source: active = normalized growth mostly below about 0.91 (no sharp cut-off); inconclusive = no clear call, values can overlap the other calls; inactive = mostly above about 0.92.
# Test: chemical genetic growth profiling, strain panel (AID 1159580);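 note: tested at 20 µM; growth read once vehicle control cultures reached saturation at 30 °C; 1 = growth at the plate median or of vehicle wells; lower values mean less growth of the strain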
# Conditions: S. cerevisiae deletion strains, growth OD
# [1] = locus YAR019C, strain CDC15, active compounds read low
# [2] = locus YBL105C, strain PKC1, active compounds read low
# [3] = locus YBR135W, strain CKS1, active compounds read low
# [4] = locus YBR136W, strain MEC1, active compounds read low
# [5] = locus YBR160W, strain CDC28, active compounds read low
# [6] = locus YDL017W, strain CDC7, active compounds read low
# [7] = locus YDL028C, strain MPS1, active compounds read low
# [8] = locus YDL101C, strain DUN1, active compounds read low
# [9] = locus YDL108W, strain KIN28, active compounds read low
# [10] = locus YDL132W, strain cdc53, active compounds read low
# [11] = locus YDL214C, strain PRR2, active compounds read low
# [12] = locus YDR052C, strain DBF4, active compounds read low
# [13] = locus YDR054C, strain cdc34, active compounds read low
# [14] = locus YDR226W, strain ADK1, active compounds read low
# [15] = locus YDR477W, strain SNF1, active compounds read low
# [16] = locus YER123W, strain YCK3, active compounds read low
# [17] = locus YER133W, strain GLC7, active compounds read low
# [18] = locus YFL009W, strain cdc4, active compounds read low
# [19] = locus YFL029C, strain CAK1, active compounds read low
# [20] = locus YFR003C, strain YPI1, active compounds read low
# [21] = locus YFR019W, strain FAB1, active compounds read low
# [22] = locus YFR028C, strain CDC14, active compounds read low
# [23] = locus YGR040W, strain KSS1, active compounds read low
# [24] = locus YGR052W, strain FMP48, active compounds read low
# [25] = locus YGR092W, strain DBF2, active compounds read low
# [26] = locus YHR030C, strain SLT2, active compounds read low
# [27] = locus YHR079C, strain IRE1, active compounds read low
# [28] = locus YHR082C, strain KSP1, active compounds read low
# [29] = locus YHR205W, strain SCH9, active compounds read low
# [30] = locus YIL147C, strain SLN1, active compounds read low
# [31] = locus YJL095W, strain BCK1, active compounds read low
# [32] = locus YJL128C, strain PBS2, active compounds read low
# [33] = locus YJL157C, strain FAR1, active compounds read low
# [34] = locus YJR016C, strain ILV3, active compounds read low
# [35] = locus YJR066W, strain TOR1 (second series), active compounds read low
# [36] = locus YJR066W, strain TOR1, active compounds read low
# [37] = locus YKL048C, strain ELM1, active compounds read low
# [38] = locus YKL067W, strain YNK1, active compounds read low
# [39] = locus YKL101W, strain HSL1, active compounds read low
# [40] = locus YKL193C, strain SDS22, active compounds read low
# [41] = locus YKL203C, strain TOR2, active compounds read low
# [42] = locus YLR113W, strain HOG1, active compounds read low
# [43] = locus YLR133W, strain CKI1, active compounds read low
# [44] = locus YLR403W, strain SFP1, active compounds read low
# [45] = locus YML070W, strain DAK1, active compounds read low
# [46] = locus YMR001C, strain CDC5, active compounds read low
# [47] = locus YMR205C, strain PFK2 (second series), active compounds read low
# [48] = locus YMR277W, strain FCP1, active compounds read low
# [49] = locus YNL006W, strain LST8, active compounds read low
# [50] = locus YNL020C, strain ARK1, active compounds read low
# [51] = locus YNL161W, strain CBK1, active compounds read low
# [52] = locus YNL183C, strain NPR1, active compounds read low
# [53] = locus YNL207W, strain RIO2, active compounds read low
# [54] = locus YNL222W, strain SSU72, active compounds read low
# [55] = locus YNL307C, strain MCK1 (second series), active compounds read low
# [56] = locus YOL078W, strain AVO1, active compounds read low
# [57] = locus YOL136C, strain PFK27, active compounds read low
# [58] = locus YOR061W, strain CKA2, active compounds read low
# [59] = locus YOR119C, strain RIO1, active compounds read low
# [60] = locus YOR231W, strain MKK1, active compounds read low
# [61] = locus YOR329C, strain SCD5, active compounds read low
# [62] = locus YPL031C, strain PHO85, active compounds read low
# [63] = locus YPL153C, strain RAD53, active compounds read low
# [64] = locus YPL204W, strain HRR25, active compounds read low
# [65] = locus YPL209C, strain IPL1, active compounds read low
# [66] = locus YPL256C, strain CLN2, active compounds read low
# [67] = locus YPR025C, strain CCL1, active compounds read low
# [68] = locus YPR106W, strain ISR1, active compounds read low
# [69] = locus YPR111W, strain DBF20, active compounds read low
# [70] = strain NNK1, active compounds read low
# [71] = strain TSCII, active compounds read low
# [72] = locus YDR150W, strain NUM1, active compounds read low
# [73] = locus YNL322C, strain KRE1, active compounds read low
compound,measurement,setting,value
O=C(c1ccc2ccccc2c1)N1CCN(c2ccnc3cc(Cl)ccc23)CC1,normalized growth,[1],1
same,normalized growth,[2],1
same,normalized growth,[3],0.997
same,normalized growth,[4],0.997
same,normalized growth,[5],0.995
same,normalized growth,[6],0.998
same,normalized growth,[7],0.991
same,normalized growth,[8],0.994
same,normalized growth,[9],0.99
same,normalized growth,[10],0.987
same,normalized growth,[11],0.957
same,normalized growth,[12],0.988
same,normalized growth,[13],0.981
same,normalized growth,[14],1
same,normalized growth,[15],0.958
same,normalized growth,[16],0.947
same,normalized growth,[17],0.965
same,normalized growth,[18],0.993
same,normalized growth,[19],1
same,normalized growth,[20],1
same,normalized growth,[21],0.941
same,normalized growth,[22],0.997
same,normalized growth,[23],0.959
same,normalized growth,[24],1.08
same,normalized growth,[25],0.977
same,normalized growth,[26],0.821 (active)
same,normalized growth,[27],0.968
same,normalized growth,[28],1.01
same,normalized growth,[29],0.904
same,normalized growth,[30],0.996
same,normalized growth,[31],0.94
same,normalized growth,[32],0.98
same,normalized growth,[33],0.974
same,normalized growth,[34],0.998
same,normalized growth,[35],0.947
same,normalized growth,[36],0.96
same,normalized growth,[37],0.974
same,normalized growth,[38],0.962
same,normalized growth,[39],0.958
same,normalized growth,[40],0.992
same,normalized growth,[41],0.991
same,normalized growth,[42],0.955
same,normalized growth,[43],0.95
same,normalized growth,[44],0.951
same,normalized growth,[45],0.959
same,normalized growth,[46],0.992
same,normalized growth,[47],0.973
same,normalized growth,[48],0.995
same,normalized growth,[49],0.995
same,normalized growth,[50],0.945
same,normalized growth,[51],0.997
same,normalized growth,[52],0.953
same,normalized growth,[53],0.994
same,normalized growth,[54],0.995
same,normalized growth,[55],0.921
same,normalized growth,[56],0.997
same,normalized growth,[57],0.952
same,normalized growth,[58],0.973
same,normalized growth,[59],1.03
same,normalized growth,[60],0.955
same,normalized growth,[61],0.995
same,normalized growth,[62],0.953
same,normalized growth,[63],0.962
same,normalized growth,[64],0.939
same,normalized growth,[65],0.998
same,normalized growth,[66],0.929
same,normalized growth,[67],0.988
same,normalized growth,[68],0.999
same,normalized growth,[69],0.984
same,normalized growth,[70],0.987
same,normalized growth,[71],0.998
O=C(Nc1ccc(C(F)(F)F)cc1)N1CCN(c2ccnc3cc(Cl)ccc23)CC1,normalized growth,[1],0.984
same,normalized growth,[2],0.977
same,normalized growth,[3],0.987
same,normalized growth,[4],0.973
same,normalized growth,[5],0.973
same,normalized growth,[6],0.994
same,normalized growth,[7],0.981
same,normalized growth,[8],0.982
same,normalized growth,[9],0.983
same,normalized growth,[10],0.995
same,normalized growth,[11],1.01
same,normalized growth,[12],0.983
same,normalized growth,[13],0.975
same,normalized growth,[14],0.983
same,normalized growth,[15],0.997
same,normalized growth,[16],1.02
same,normalized growth,[17],1.01
same,normalized growth,[18],0.985
same,normalized growth,[19],0.965
same,normalized growth,[20],0.988
same,normalized growth,[21],0.999
same,normalized growth,[22],0.984
same,normalized growth,[23],1
same,normalized growth,[24],1.08
same,normalized growth,[25],0.975
same,normalized growth,[26],1.08
same,normalized growth,[27],1.04
same,normalized growth,[28],1.1
same,normalized growth,[29],0.995
same,normalized growth,[30],0.981
same,normalized growth,[31],1.1
same,normalized growth,[32],0.993
same,normalized growth,[33],1
same,normalized growth,[34],0.993
same,normalized growth,[35],1.02
same,normalized growth,[36],1.11
same,normalized growth,[37],0.996
same,normalized growth,[38],0.992
same,normalized growth,[39],1.01
same,normalized growth,[40],0.988
same,normalized growth,[41],1.06
same,normalized growth,[42],1.01
same,normalized growth,[43],0.994
same,normalized growth,[44],1.02
same,normalized growth,[45],1.01
same,normalized growth,[46],0.98
same,normalized growth,[47],1.01
same,normalized growth,[48],0.99
same,normalized growth,[49],0.991
same,normalized growth,[50],1
same,normalized growth,[51],0.978
same,normalized growth,[52],1.04
same,normalized growth,[53],0.99
same,normalized growth,[54],0.982
same,normalized growth,[55],0.979
same,normalized growth,[56],0.991
same,normalized growth,[57],1.01
same,normalized growth,[58],1.01
same,normalized growth,[59],1.06
same,normalized growth,[60],1.02
same,normalized growth,[61],0.991
same,normalized growth,[62],1.01
same,normalized growth,[63],1.01
same,normalized growth,[64],0.997
same,normalized growth,[65],0.984
same,normalized growth,[66],1
same,normalized growth,[67],0.983
same,normalized growth,[68],0.986
same,normalized growth,[69],0.979
same,normalized growth,[70],0.979
same,normalized growth,[71],0.977
CC1CCN(C(=O)CC#N)CC1,normalized growth,"locus YAL013W, strain DEP1, active compounds read low",1
same,normalized growth,"locus YBR229C, strain ROT2, active compounds read low",1
same,normalized growth,[8],1.02
same,normalized growth,"locus YDL134C, strain PPH21, active compounds read low",0.986
same,normalized growth,[72],1.02
same,normalized growth,"locus YEL061C, strain CIN8, active compounds read low",1.03
same,normalized growth,"locus YGR078C, strain PAC10, active compounds read low",1
same,normalized growth,[26],1.06
same,normalized growth,"locus YHR087W, strain rtc3, active compounds read low",1.02
same,normalized growth,"locus YJL187C, strain SWE1, active compounds read low",0.981
same,normalized growth,"locus YJR043C, strain POL32, active compounds read low",0.999
same,normalized growth,"locus YJR075W, strain HOC1, active compounds read low",1.01
same,normalized growth,"locus YLR039C, strain RIC1, active compounds read low",1.08
same,normalized growth,"locus YLR058C, strain SHM2 (second series), active compounds read low",0.995
same,normalized growth,"locus YLR085C, strain ARP6, active compounds read low",1.01
same,normalized growth,"locus YLR262C, strain YPT6, active compounds read low",1.1
same,normalized growth,"locus YML094W, strain GIM5, active compounds read low",0.991
same,normalized growth,"locus YMR219W, strain ESC1, active compounds read low",1
same,normalized growth,"locus YMR263W, strain SAP30, active compounds read low",0.985
same,normalized growth,"locus YNL153C, strain GIM3, active compounds read low",1.01
same,normalized growth,"locus YNL298W, strain CLA4 (second series), active compounds read low",0.957
same,normalized growth,[73],0.992
same,normalized growth,"locus YNR030W, strain Alg12, active compounds read low",0.981
same,normalized growth,"locus YOL006C, strain TOP1, active compounds read low",1.01
same,normalized growth,"locus YPL055C, strain LGE1, active compounds read low",0.979
same,normalized growth,"locus YPL241C, strain CIN2, active compounds read low",0.996
same,normalized growth,"locus YPR135W, strain CTF4, active compounds read low",1.02
CCCn1c(C)c(C(=O)c2ccc3ccccc3c2)c2ccccc21,normalized growth,"locus YAL040C, strain CLN3, active compounds read low",0.99
same,normalized growth,"locus YCL061C, strain MRC1 (second series), active compounds read low",0.99
same,normalized growth,[72],1.01
same,normalized growth,"locus YDR363W, strain ESC2, active compounds read low",0.96
same,normalized growth,"locus YER002W, strain NOP16, active compounds read low",0.999
same,normalized growth,"locus YMR307W, strain GAS1, active compounds read low",1.01
same,normalized growth,"locus YNL175C, strain NOP13, active compounds read low",0.974
same,normalized growth,"locus YNL197C, strain WHI3, active compounds read low",0.977
same,normalized growth,"locus YNL224C, strain SQS1, active compounds read low",1
same,normalized growth,[73],0.991
same,normalized growth,"locus YOR083W, strain WHI5 (second series), active compounds read low",0.995
